# In the library only some 8.5% were active in any assay of this set; here they are far more common.
# NPSR antag: qHTS Assay for Antagonists of the Neuropeptide S Receptor: cAMP Signal Transduction; Q6W5P4; CHO-NPSR cells, cAMP TR-FRET, antagonist mode; 220,000 compounds, 1% hits; Potency, µM (titrated, usually from 38.3 µM), without a hit: top-dose activity change, negative = inhibition, most hits filed as inhibitors; active = well fitted curve in the direction sought with a large enough effect; inconclusive = small, poorly fitted or top-dose-only effect, or another doubt; inactive = no such curve, though single readings can be large; an effect the other way counts as inactive or inconclusive; note: potency is the fitted concentration of half-maximal effect; nearly all actives have a fitted effect of over 50% in size
# Target sequence (Q6W5P4 whole entry, looked up): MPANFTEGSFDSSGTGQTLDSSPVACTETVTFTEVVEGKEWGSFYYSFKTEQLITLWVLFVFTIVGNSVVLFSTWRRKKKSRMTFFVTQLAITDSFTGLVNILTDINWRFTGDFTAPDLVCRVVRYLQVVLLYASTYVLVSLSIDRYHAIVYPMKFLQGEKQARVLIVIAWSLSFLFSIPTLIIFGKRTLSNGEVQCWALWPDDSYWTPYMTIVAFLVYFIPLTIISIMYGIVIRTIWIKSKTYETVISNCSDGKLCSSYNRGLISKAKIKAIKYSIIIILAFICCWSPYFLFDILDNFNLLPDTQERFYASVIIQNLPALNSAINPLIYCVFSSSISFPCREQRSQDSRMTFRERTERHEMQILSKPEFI
# Coupling enz: qHTS Assay for Inhibitors of Fructose-1,6-bisphosphate Aldolase from Giardia Lamblia: Coupling assay counterscreen | coupling enzyme system counterscreen, AmpLite Red fluorescence | AID 2472, 2010 | 290,000 compounds, 0.67% hits | activity change, negative = inhibition, % at 58.2 µM, hits read low; in the data active = activity change below about -30%
#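 Counterscreen lacking aldolase: glyceraldehyde-3-phosphate coupling-enzyme reagent preincubated 10 min at RT with compound (at 57.5 uM final), then substrate/coupling system with AmpLite Red added; fluorescence read at 525/598 nm after 20 min RT.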
# GoLoco inh red: qHTS Assay for Inhibitors of RGS12 GoLoco Motif Activity (Red Fluorophore); Guanine nucleotide-binding protein G(i) subunit alpha-1 (Homo sapiens), P63096; Gai1:RGS12 GoLoco peptide FP, rhodamine, 10 min; Potency, µM (doses to about 61.6 µM), for the others: at the top dose activity, negative = inhibition, most hits filed as inhibitors; 230,000 compounds, 0.44% hits; active = well fitted inhibition curve with a large enough effect, not every such curve was filed as active; inactive = no such curve, though single readings can be large or run the other way; note: potency is the fitted concentration of half-maximal effect; nearly all actives have a fitted effect of over 30% in size
# Target sequence (P63096 whole entry, looked up): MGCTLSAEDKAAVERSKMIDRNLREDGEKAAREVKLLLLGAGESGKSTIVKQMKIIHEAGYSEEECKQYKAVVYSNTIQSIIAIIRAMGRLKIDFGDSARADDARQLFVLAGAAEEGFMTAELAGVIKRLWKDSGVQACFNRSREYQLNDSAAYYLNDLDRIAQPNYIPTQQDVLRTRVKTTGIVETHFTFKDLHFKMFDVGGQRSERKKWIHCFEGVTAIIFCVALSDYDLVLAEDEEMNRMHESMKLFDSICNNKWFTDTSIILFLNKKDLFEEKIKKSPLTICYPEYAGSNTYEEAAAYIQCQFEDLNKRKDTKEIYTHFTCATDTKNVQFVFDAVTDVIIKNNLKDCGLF
# Sfp PPTase inh: qHTS Assay for Inhibitors of Bacillus subtilis Sfp phosphopantetheinyl transferase (PPTase) | Biochemical Sfp PPTase activity, qHTS | Potency, µM, inactives show largest response in the series, negative = inhibition, hits mostly inhibitors | 310,000 compounds, 3.5% hits; active = well fitted curve in the direction sought with a large enough effect; inconclusive = small, poorly fitted or top-dose-only effect, or another doubt; inactive = no such curve, though single readings can be large; an effect the other way counts as inactive or inconclusive;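 note: the enzyme is Sfp with the accession as filed and its product quenches rhodamine fluorescence; potency is the fitted concentration of half-maximal effect; 0% = enzyme reaction without inhibitor and -100% = no enzyme wells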
#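 Reaction rates are the 30-min fluorescence difference (ex 525, em 598 nm) in wells containing 15 nM Sfp, 5 uM rhodamine-CoA and 12.5 uM BHQ-2-YbbR at pH 7.6 with 10 mM MgCl2.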
# ALDH1A1 block: qHTS Assay for Inhibitors of Aldehyde Dehydrogenase 1 (ALDH1A1); Purified ALDH1A1, NADH fluorescence, propionaldehyde substrate; AID 1030, 2008; Aldehyde dehydrogenase 1A1 (Homo sapiens), P00352; 220,000 compounds, 7.3% hits; Potency, µM (highest dose often 75.3 µM), without a hit: at the highest dose activity, negative = inhibition, most hits filed as inhibitors;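 note: potency is the fitted concentration of half-maximal effect; plate controls were no enzyme wells and a reference inhibitor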
# KDM4E inh: qHTS Assay for Inhibitors of Human Jumonji Domain Containing 2E (JMJD2E); AID 2147, 2009; 230,000 compounds, 1.6% hits; Lysine-specific demethylase 4E (Homo sapiens), B2RXH2; JMJD2E catalytic domain, FDH-coupled NADH fluorescence (FDH is formaldehyde dehydrogenase); Potency, µM (highest dose often 57.1 µM), for inactives: top-dose activity change, negative = inhibition, hits mostly inhibitors;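 note: potency is the fitted concentration of half-maximal effect; 0% = wells with enzyme and -100% = buffer wells without enzyme; nearly all actives have a fitted effect of over 50% in size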
# Active calls of the source: *; ? = inconclusive; nt = no result given; ! = not active in a repeat; [ ] = dose if it differs, or a comment. Unless noted, calls come from the whole dose curve; as a rule, active = well fitted inhibition curve with a large enough effect (not every such curve was filed as active); inconclusive = small, poorly fitted or top-dose-only effect, or another doubt; inactive = no such curve, though single readings can be large or run the other way. Unless noted, % is set by controls: 0 for no effect and ±100 for the full control effect.
SMILES,NPSR antag,Coupling enz,GoLoco inh red,Sfp PPTase inh,ALDH1A1 block,KDM4E inh
F/C(COc1ccc2c(c1)[nH]c1ccccc12)=C1/CN2CCC1CC2,nt,2,nt,?,nt,nt
Oc1cc[c]([Hg][Cl])cc1,nt,nt,nt,0.056µM*,nt,nt
CCCCn1c(O)c(/C=N/NC(=O)c2ccncc2)c(=O)[nH]c1=O,7%[7.67 µM],0,-4%,-5%,nt,8.9µM*
C/C(=N\NC(N)=O)c1c(O)n(C)c(=O)n(C)c1=O,6%,0,11%,56µM*,-53%,9%
CNC(C)Cc1ccc(OC)cc1 (stereo unspecified),nt,0,nt,-6%,nt,nt
CCOC(=O)CN(C#N)c1nc(N(C)C)nc(N(C)C)n1,-7%,1,-5%,18%,10µM*,0%
Brc1ccccc1OCCCN1CCOCC1,0%[46.1 µM],2,0%,-20%,-9%,?
O=C1NC(=O)C(C(CC(=O)c2ccccc2)c2ccccc2)C(=O)N1 (stereo unspecified),-31%,-6,14%,20%,0.1µM*,19%
CCC(Sc1ccccc1)C(=O)OC1CC2CCC(C1)N2C (stereo unspecified),nt,nt,-2%,-26%,?,nt
C=CCn1c(O)c(C(C)=NCCc2ccccc2)c(=O)[nH]c1=O,2%[46.1 µM],5,9%,-3%,-16%,-9%
OCCCc1ccc(O)c(O)c1,-27%,-7,-23%,50µM*,?,?
O=C1NC(=O)C(=Cc2ccc(SC3CCCCC3)o2)C(=O)N1,?,0,54%,28µM*,25µM*,?
COc1ccc(C(=O)C(Cc2ccccc2)N(C)C)cc1 (stereo unspecified),-28%[46.1 µM],4,9%,10%,28µM*,-4%
Cc1c(F)c(F)c(COC(=O)C2C(/C=C(\Cl)C(F)(F)F)C2(C)C)c(F)c1F (stereo unspecified),nt,1,nt,9%,nt,nt
CCN1CCN(Cc2ccccc2C)CC1,-5%[46.1 µM],1,14%,7%,-1%,2%
COc1ccc(CN2CCN(C(=O)Cc3ccccc3)CC2)cc1Br,nt,-2,nt,89µM*,nt,nt
Cc1csc(B(O)O)c1,nt,0,5%,41%,-1%,15%
Oc1cc(O)c2c(c1)OC(c1cc(O)c(O)c(O)c1)C(O)C2 (stereo unspecified),nt,-19,-26%,-77%,?,1.4µM*
O=C(N/N=C/c1c(O)n(Cc2ccco2)c(=O)[nH]c1=O)c1ccccc1O,-5%,6,2%,17%,nt,?
COc1ccc2ccc(O)c(CN3CC=C(c4ccccc4)CC3)c2c1,-23%,-8,5%,1%,?,?
CSSC,nt,nt,4%,nt,3%,nt
C=CC(N)=O,nt,nt,2%,nt,25%,nt
CCCCC/C=C\C/C=C\C/C=C\C/C=C\CCCC(=O)N[C@H](C)CO,nt,-2,1%,22µM*!,7.1µM*!,1%
CCOC(=O)c1c(C)n(Cc2ccc(F)cc2)c2ccc(O)cc12,-30%,1,-13%,22µM*,nt,?
Cc1ccc(Sc2ccc(C=C3C(=O)N(C)C(=O)N(C)C3=O)o2)cc1,?,-11,258%,8.9µM*,4.5µM*,8%
SMILES,NPSR antag,Coupling enz,GoLoco inh red,Sfp PPTase inh,ALDH1A1 block,KDM4E inh
COc1ccc(CCn2c(O)c(C=NCc3ccc4c(c3)OCO4)c(=O)[nH]c2=O)cc1OC,3%[46.1 µM],0,-2%,-9%,5µM*,2%
Cn1c(=O)c2[nH]cnc2n(C)c1=O.[CH2-][C@H](Cc1cccc2cc(C(=O)O)c(=O)oc12)OC.[Hg].[OH-],nt,nt,-2%[14.2 µM],nt,3.2µM*,nt
Fc1ccc(C(OCCN2CCN(CCCc3ccccc3)CC2)c2ccc(F)cc2)cc1,?,0,6%,12%,-18%,-1%
CN(C)C(=S)SSC(=S)N(C)C,?,-45*!,3.2µM*!,3.5µM*!,0.079µM*,25µM*
C=CCn1cc(C=C2C(=O)N(C)C(=O)N(C)C2=O)c2ccccc21,nt,2,nt,-5%,nt,nt
CCCCn1c(NC(=O)c2ccc(Br)o2)c(C(=O)OCC)c2nc3ccccc3nc21,3%,-44*,-20%,-30%,?,?
O=c1[nH]sc2cc(F)ccc12,7%,3,-34%,3.2µM*,1.4µM*,-18%
COc1ccccc1OCC#CCN1CCCCCC1,9%,5,-5%,-19%,28µM*,0%
O=c1[nH]c(=O)n(Cc2ccccc2)c(O)c1C=Nc1ccc(CN2CCOCC2)cc1,-18%[46.1 µM],0,nt,56µM*,14µM*,?
Fc1ccc(C(OCCN2CCN(C/C=C/c3ccccc3)CC2)c2ccc(F)cc2)cc1,nt,nt,5%,45µM*,-14%,nt
COc1cccc(N=Nc2c(O)[nH]c(=S)[nH]c2=O)c1,53%,1,25%,-19%,25µM*,-6%
CCN1C(=O)NC(=O)/C(=C\c2ccc(N3CCOCC3)cc2OC)C1=O,?,0,187%,-6%,?,-6%
CCCC(=O)Cl,nt,nt,-3%,nt,4%,nt
O=C1NC(=O)C(=O)C(=O)N1,nt,-60*,-8%,14µM*,4%,?
CCCN(CC#CCOc1ccc(OC)cc1)CCC,-5%[46.1 µM],-1,2%,-25%,20µM*,?
O=C(CCC(=O)N1CCOc2ccc(Cl)cc21)N1CCC2(CC1)OCCO2,nt,nt,nt,-3%,nt,nt
O=c1ccc2c(O)c3ccoc3cc2o1,nt,0,-7%,3%,?,-4%
CN1/C(=C\C=C2C(=O)NC(=S)NC2=O)C(C)(C)c2ccccc21,-36%,-4,-151%,-11%,8%,-5%
Cl/C=C/Cl,nt,nt,2%,nt,16%,nt
COc1cc(/C=C2/C(=O)NC(=O)N(c3ccc(C)cc3)C2=O)cc(OC)c1OC,6%,0,-16%,50µM*,nt,?

# Screening results from PubChem BioAssay.
